# Experimental data: PubChem BioAssay
# Values joined by “and” are separate entries in the source; they are usually repeats but may differ in a detail not shown here. Equal entries are not always repeated. Active and inactive are the calls of the source. Cut-off read from the data, not from the text of the source, unless noted: active = inhibition above about 80%; inactive = the rest.
# Columns and labels:
# [1] = biological target: NAD(+) hydrolase SARM1 (Homo sapiens) (UniProt Q6SZW1); assay: blocking NAD cleavage by SARM1 SAM-TIR – cell lysate, NAD-Glo luminescence (AID 1508614;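 active = compound whose remaining NAD level is above about 45 nM, limit read from the data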;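 note: higher remaining NAD means stronger inhibition of SARM1 NADase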); settings: SAM-TIR HEK293T lysate NADase, at 1 µM, stronger effect = higher value
# NAD(+) hydrolase SARM1 (Homo sapiens), sequence (Q6SZW1 whole entry, looked up, the tested form may be a part): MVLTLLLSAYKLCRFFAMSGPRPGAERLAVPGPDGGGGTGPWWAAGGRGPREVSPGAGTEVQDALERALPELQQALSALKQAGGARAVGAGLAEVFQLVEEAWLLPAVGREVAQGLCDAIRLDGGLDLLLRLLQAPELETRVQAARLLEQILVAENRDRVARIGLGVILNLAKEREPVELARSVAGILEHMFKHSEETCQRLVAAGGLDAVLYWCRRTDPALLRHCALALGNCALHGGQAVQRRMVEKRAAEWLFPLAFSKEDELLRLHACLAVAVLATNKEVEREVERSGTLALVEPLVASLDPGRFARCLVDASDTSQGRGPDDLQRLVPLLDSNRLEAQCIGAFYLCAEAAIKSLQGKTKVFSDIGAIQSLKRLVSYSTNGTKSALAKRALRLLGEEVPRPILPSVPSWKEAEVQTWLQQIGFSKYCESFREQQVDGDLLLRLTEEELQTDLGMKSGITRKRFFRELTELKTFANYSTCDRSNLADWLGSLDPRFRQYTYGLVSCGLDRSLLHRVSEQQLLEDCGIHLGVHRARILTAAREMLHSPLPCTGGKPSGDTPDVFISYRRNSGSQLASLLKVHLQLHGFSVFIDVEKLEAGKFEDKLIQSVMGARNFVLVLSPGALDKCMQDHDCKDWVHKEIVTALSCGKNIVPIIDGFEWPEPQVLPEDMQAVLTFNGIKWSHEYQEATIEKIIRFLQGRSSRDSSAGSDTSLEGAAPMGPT
# [2] = biological target: Mitogen-activated protein kinase 7 (Homo sapiens) (UniProt Q13164); assay: Gal4-ERK5 driven luciferase induction – cell-based, HTS, primary screen (AID 1508626;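 active = luciferase signal above three times the same-plate solvent-only control wells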;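 note: luciferase driven by Gal4-ERK5 fusion binding five Gal4 sites before minimal TATA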); settings: HeLa Gal4-ERK5 transactivation, 18 h, at 5 µM, stronger effect = higher value
# Mitogen-activated protein kinase 7 (Homo sapiens), sequence (Q13164 whole entry, looked up, the tested form may be a part): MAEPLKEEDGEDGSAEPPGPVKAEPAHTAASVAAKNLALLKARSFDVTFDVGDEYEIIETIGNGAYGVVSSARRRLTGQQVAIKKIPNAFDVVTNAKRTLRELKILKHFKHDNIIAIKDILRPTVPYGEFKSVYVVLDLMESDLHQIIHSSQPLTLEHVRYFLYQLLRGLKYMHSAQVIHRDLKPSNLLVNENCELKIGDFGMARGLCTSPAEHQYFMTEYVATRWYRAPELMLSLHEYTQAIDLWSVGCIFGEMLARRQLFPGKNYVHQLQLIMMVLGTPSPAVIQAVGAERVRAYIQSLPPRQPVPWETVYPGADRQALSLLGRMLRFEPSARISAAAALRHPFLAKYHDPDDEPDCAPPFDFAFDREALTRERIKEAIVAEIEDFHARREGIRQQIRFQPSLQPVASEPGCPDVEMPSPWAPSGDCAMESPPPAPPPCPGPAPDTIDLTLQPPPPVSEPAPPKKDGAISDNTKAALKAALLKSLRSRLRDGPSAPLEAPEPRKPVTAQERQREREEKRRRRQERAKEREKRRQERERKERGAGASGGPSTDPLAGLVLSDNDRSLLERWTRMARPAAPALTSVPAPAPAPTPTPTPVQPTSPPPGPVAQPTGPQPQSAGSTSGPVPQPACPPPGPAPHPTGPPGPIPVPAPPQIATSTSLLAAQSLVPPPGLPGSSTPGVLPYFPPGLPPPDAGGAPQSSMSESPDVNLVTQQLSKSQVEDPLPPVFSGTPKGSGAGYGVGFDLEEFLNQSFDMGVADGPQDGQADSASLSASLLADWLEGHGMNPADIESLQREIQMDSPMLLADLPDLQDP
# [3] = galactose survival enhancers in mitochondrial complex I cybrids – cell-based, galactose medium, ATP luminescence, primary screen (AID 1645843;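 active = z-score of at least 1.8 in each of two replicates, scored against plate mean and spread of sample wells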;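 note: positive z means more ATP and so rescue of galactose-driven cybrid death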); settings: complex I mutant cybrid cells, 72 h, stronger effect = higher value
# [4] = growth inhibition, single agent or in combination, cell-based, chromothripsis tumors, cisplatin or BGB combos (AID 1671449); settings: LFS_MB_P medulloblastoma cells;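 note: cells exposed for 96 hours; 0% = vehicle DMSO and 100% = killing by high DMSO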
# [5] = growth inhibition, single agent and combos, cell-based, chromothripsis tumors, cisplatin or BGB combos (AID 1671450); settings: HDN33 neuroblastoma cells, stronger effect = higher value;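 note: cells exposed to compound for four days; 0% = vehicle DMSO and 100% = cell killing by high DMSO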
# [6] = growth inhibition, single agents and combos, ICB984, cell-based, cisplatin or BGB combos, synergistic combos for chromothripsis tumors (AID 1671451; call rule not given here;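 note: cells exposed for 96 hours before readout; 0% = vehicle DMSO and 100% = killing by high DMSO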); settings: ICB984 medulloblastoma cells, drug combinations, stronger effect = higher value
# [7] = growth inhibition, single agents and combos, LFS_MB_1R, cell-based, cisplatin or BGB combos, synergistic combos for chromothripsis tumors (AID 1671452); settings: LFS_MB_1R medulloblastoma cells, stronger effect = higher value;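 note: cells exposed for 96 hours before readout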
# [8] = growth inhibition, single agents and combos, HTB85, cell-based, BGB or cisplatin IC20 combos, synergistic combos for chromothripsis tumors (AID 1671453); settings: HTB85 osteosarcoma cells, drug combinations, stronger effect = higher value;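 note: cells exposed for 96 hours before readout; 0% = vehicle DMSO and 100% = high DMSO killing control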
# [9] = growth inhibition, single agents and combos, CRL2098, cell-based, BGB or cisplatin IC20 combos, synergistic combos for chromothripsis tumors (AID 1671454); settings: CRL2098 osteosarcoma cells, drug combinations, stronger effect = higher value;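 note: cells exposed for 96 h before readout; 0% = vehicle DMSO and 100% = killing by high DMSO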
# [10] = growth inhibition, single agents and combos, HD-MB03, cell-based, BGB or cisplatin IC20 combos, synergistic combos for chromothripsis tumors (AID 1671455; in the data active = inhibition above about 83%;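 note: 0% = vehicle DMSO and 100% = high DMSO as cytotoxic control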); settings: HD-MB03 medulloblastoma cells, stronger effect = higher value
# [11] = growth inhibition, single agents and combos, UWB1.289, cell-based, BGB or cisplatin combos, synergistic combos for chromothripsis tumors (AID 1671456); settings: UWB1.289 ovarian carcinoma cells, stronger effect = higher value;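 note: cells exposed to compound for four days; 0% = vehicle DMSO and 100% = killing by high DMSO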
# [12] = growth inhibition, single agents and combos, LFS_MB_2R, cell-based, cisplatin combos, synergistic combos for chromothripsis tumors (AID 1671457); settings: LFS_MB_2R medulloblastoma cells, stronger effect = higher value;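 note: cells exposed to compound for four days before readout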
# [13] = growth inhibition, MDA-MB-436, cell-based, BGB or cisplatin combos, synergistic combos for chromothripsis tumors (AID 1671458; call rule not given here;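 note: cells exposed for 96 hours; 0% = vehicle DMSO and 100% = killing by high DMSO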); settings: MDA-MB-436 breast carcinoma growth inhibition, drug combinations, stronger effect = higher value
# [14] = UWB1.289_BRCA1 ovarian cancer growth, cell-based, BGB or cisplatin combinations (AID 1671459); settings: UWB1.289 BRCA1 ovarian carcinoma, drug combinations, stronger effect = higher value
# [15] = drug combination toxicity in non-malignant astrocytes – cell-based, BGB or cisplatin IC20 combos, cytotoxicity control for chromothriptic childhood tumor combination screen (AID 1671460); settings: Human astrocytes, viability inhibition, drug combinations, at 0.5 µM, stronger effect = higher value;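 note: cells exposed to compounds for 96 hours before viability readout; 0% = vehicle and 100% = killing control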
# [16] = BT084 cell growth, single and combined drugs, ICGC_MB145, cisplatin and BGB IC40 combos (AID 1671461); settings: BT084 medulloblastoma cells, drug combinations, stronger effect = higher value;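 note: cells exposed to drugs for 96 hours; 0% = vehicle DMSO and 100% = high DMSO full killing control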
# [17] = RCMB18 cell growth, single agent and combined, cisplatin and BGB IC40 combos (AID 1671462); settings: RCMB18 medulloblastoma cells, stronger effect = higher value;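 note: cells exposed to compound for four days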
# [18] = CRL1545 cell growth, single agent and combined, cisplatin and BGB IC20 combos (AID 1671464); settings: CRL1545 osteosarcoma cells, stronger effect = higher value;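 note: cells exposed to compound for 96 hours before readout; 0% = vehicle DMSO and 100% = high DMSO killing control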
# [19] = measured here: combination with BGB IC40, at 0.05 µM
# [20] = measured here: with BGB IC20 combination, at 0.5 µM
# [21] = measured here: with cisplatin IC20 combination, at 0.5 µM
# [22] = measured here: combination with cisplatin, at 0.5 µM
# [23] = measured here: combination with cisplatin, at 5 µM
smiles,measurement,setting,value
Cc1onc(-c2ccccc2)c1C(=O)N[C@@H]1C(=O)N2[C@@H]1SC(C)(C)[C@@H]2C(=O)O,remaining NAD,[1],10 nM (inactive)
same,luciferase signal,[2],64 AU (inactive)
same,z-score,[3],0.945 (inactive)
CN(C)CCCN1c2ccccc2Sc2ccc(C(F)(F)F)cc21,remaining NAD,[1],10 nM (inactive)
same,luciferase signal,[2],64 AU (inactive)
same,z-score,[3],-1.38 (inactive)
CN(C)[C@@H]1C(=O)C(C(N)=O)=C(O)[C@@]2(O)C(=O)C3=C(O)c4c(O)ccc(Cl)c4[C@@H](O)[C@H]3C[C@@H]12,remaining NAD,[1],10 nM (inactive)
same,luciferase signal,[2],36 AU (inactive)
same,z-score,[3],2.89 (active)
CC/C(=C(/CC)c1ccc(O)cc1)c1ccc(O)cc1,remaining NAD,[1],10 nM (inactive)
same,luciferase signal,[2],56 AU (inactive)
same,z-score,[3],-0.645 (inactive)
Nc1ccc(O)c(C(=O)O)c1,remaining NAD,[1],10 nM (inactive)
same,luciferase signal,[2],48 AU (inactive)
same,z-score,[3],0.62 (inactive) and 0.46 (inactive)
CCN(CC)C(=O)N1CCN(C)CC1,remaining NAD,[1],10 nM (inactive)
same,luciferase signal,[2],60 AU (inactive)
same,z-score,[3],0.74 (inactive)
CCn1cc(C(=O)O)c(=O)c2cc3c(cc21)OCO3,remaining NAD,[1],10 nM (inactive)
same,luciferase signal,[2],88 AU (inactive)
same,z-score,[3],0.245 (inactive)
same,inhibition,"[4]; at 0.5 µM, stronger effect = higher value",-36.8% (inactive)
same,inhibition,"[4]; measured here: combination with BGB IC20, at 0.005 µM",-15.7%
same,inhibition,"[4]; measured here: combination with BGB IC40, at 0.005 µM",-20.3%
same,inhibition,[4]; [19],-2.68%
same,inhibition,"[4]; measured here: combination with cisplatin, at 0.5 µM, stronger effect = higher value",-50%
same,inhibition,"[4]; measured here: combination with cisplatin, at 5 µM, stronger effect = higher value",-47.2%
same,inhibition,"[5]; BGB combo, at 5 µM",-6.85%
same,inhibition,[5]; at 0.5 µM,11.7% (inactive)
same,inhibition,"[5]; cisplatin combo, at 5 µM",-11.4%
same,inhibition,[5]; [20],31.7%
same,inhibition,[5]; [21],-3.7%
same,inhibition,"[5]; single agent, at 5 µM",13.3%
same,inhibition,"[6]; BGB IC20 combo, at 0.005 µM",-17.2%
same,inhibition,"[6]; BGB IC40 combo, at 0.005 µM",7.28%
same,inhibition,"[6]; BGB IC40 combo, at 0.05 µM",6.59%
same,inhibition,[6]; at 0.5 µM,-11.6% (inactive)
same,inhibition,"[6]; cisplatin combo, at 0.05 µM",6.59%
same,inhibition,"[6]; cisplatin combo, at 0.5 µM",-23.1%
same,inhibition,"[6]; cisplatin combo, at 5 µM",6.27%
same,inhibition,"[6]; measured here: 5 uM single agent, at 5 µM",-34.2%
same,inhibition,[7]; at 0.5 µM,0.84% (inactive)
same,inhibition,[7]; [19],-15.9%
same,inhibition,[7]; [22],-7.75%
same,inhibition,[7]; [23],-5.64%
same,inhibition,[8]; at 0.5 µM,-2.07% (inactive)
same,inhibition,"[8]; measured here: with BGB IC20, at 0.5 µM",-19.1%
same,inhibition,"[8]; measured here: with BGB IC20, at 5 µM",-10.5%
same,inhibition,"[8]; measured here: with cisplatin IC20, at 0.5 µM",12%
same,inhibition,"[8]; measured here: with cisplatin IC20, at 5 µM",2.66%
same,inhibition,"[8]; single agent, at 5 µM",-16.7%
same,inhibition,[9]; at 0.5 µM,-34.7% (inactive)
same,inhibition,"[9]; measured here: combination with BGB at IC20, at 0.5 µM",-42.4%
same,inhibition,"[9]; measured here: combination with cisplatin at IC20, at 0.5 µM",-29.3%
same,inhibition,[10]; at 0.5 µM,1.11% (inactive)
same,inhibition,"[10]; measured here: combo with BGB at IC20, at 0.5 µM",-0.045%
same,inhibition,"[10]; measured here: combo with cisplatin at IC20, at 0.5 µM",-3.84%
same,inhibition,[11]; at 0.5 µM,2.29% (inactive)
same,inhibition,"[11]; measured here: inhibition with BGB combination, at 0.05 µM",-2.14%
same,inhibition,"[11]; measured here: inhibition with cisplatin combination, at 0.05 µM",-6.63%
same,inhibition,[12]; at 0.5 µM,-21.9% (inactive)
same,inhibition,[12]; [22],-20.2%
same,inhibition,[12]; [23],-21.2%
same,inhibition,[13]; at 0.5 µM,-14.4% (inactive)
same,inhibition,"[13]; measured here: BGB combination, at 0.5 µM",-16.2%
same,inhibition,"[13]; measured here: BGB combination, at 5 µM",-18.6%
same,inhibition,"[13]; measured here: cisplatin combination, at 0.5 µM",-20.7%
same,inhibition,"[13]; measured here: cisplatin combination, at 5 µM",-20.6%
same,inhibition,"[14]; BGB combination, concentration series, at 5 µM",-2.14%
same,inhibition,[14]; at 0.5 µM,1.91% (inactive)
same,inhibition,"[14]; cisplatin combination, concentration series, at 5 µM",15.4%
same,inhibition,[15],-0.34% (inactive)
same,inhibition,[15]; measured here: combo with BGB IC20,2.16%
same,inhibition,[15]; measured here: combo with cisplatin IC20,-8.86%
same,inhibition,[16]; at 0.5 µM,-9.83% (inactive)
same,inhibition,"[16]; cisplatin combination, at 0.5 µM",15.9%
same,inhibition,"[16]; cisplatin combination, at 5 µM",-11.8%
same,inhibition,"[16]; measured here: BGB IC40 combination 0.05 uM, at 0.05 µM",27.5%
same,inhibition,"[16]; single agent, at 5 µM",-16.8%
same,inhibition,[17]; at 0.5 µM,-3.66% (inactive)
same,inhibition,"[17]; cisplatin combo, at 5 µM",2.43%
same,inhibition,"[17]; measured here: BGB IC40 combination, at 0.05 µM",-11.1%
same,inhibition,[17]; [22],16.7%
same,inhibition,"[17]; single agent, at 5 µM",-9.78%
same,inhibition,[18]; at 0.5 µM,-6.67% (inactive)
same,inhibition,[18]; [20],-7.74%
same,inhibition,[18]; [21],-6.13%
same,inhibition,"[18]; single agent, at 0.05 µM",12.4%
same,inhibition,"[18]; single agent, at 5 µM",12.2%
